# Gli-Sufu block: antagonists of Gli-Sufu signaling. 340,000 tested, 0.74% active. inhibition, % at 5 µM. Sufu-KO-LIGHT fibroblasts, Gli luciferase reporter luminescence;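 active means inhibition above about 55%, limit read from the data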;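 further: 0% = DMSO-treated cells and 100% = wells with medium but no cells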
# GalR3 antag: blocks the human galanin receptor 3; HEK293 GalR3-CNG cAMP membrane potential fluorescence; galR3 body fused to GalR1 C-terminus; 360,000 tested, 0.44% active; AID 651719; inhibition, % at 3 µM; O60755;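 active means inhibition above the screen-wide average plus 3 SD, cut at about 13% in these data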;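 further: forskolin and galanin both at EC90 stimulate the cells; cAMP rise reported by CNG channel membrane potential dye signal; 0% = forskolin plus galanin with DMSO and 100% = forskolin alone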
# SMARCA2 act: activators of SMARCA2 function. MG213 cells, MMTV-luciferase reporter, dexamethasone, overnight. activation, % at 9.1 µM. 370,000 tested, 1% active; in the data active means activation above about 7.8%;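 further: 0% = vehicle wells and 100% = reference activator wells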
# FXN GAA850 act: activators of GAA850 frataxin (FXN) promoter; HEK293 lucGAA850 FXN promoter luciferase reporter, 24 h; percent of 10 µM SAHA response; activation, % at 6 µM; 360,000 tested, 0.56% active;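 active means activation above the average of all compounds screened plus 3 SD, cutoff fixed separately per campaign, cut at about 7.5% in these data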;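 further: 0% = DMSO wells and 100% = 10 µM SAHA wells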
# Cardio protect: modulators protecting cardiomyocytes from myocardial damage; 360,000 tested, 0.63% active; H9c2 cardiomyocytes, H2O2 injury protection, ATPLite, 2 h; AID 588492; protection from H2O2 cell death, % at 20 µM;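 active means compounds giving at least 50% protection of heart cells from peroxide-induced death in the single-dose screen, raw or plate-pattern-corrected value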;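 further: 0% = DMSO wells with peroxide and 100% = DMSO wells without peroxide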
# COUP-TFII inh: NR2F2 (human) inhibition, primary screen | 370,000 tested, 0.7% active | HEK293T NGFI-A luciferase reporter, luminescence | P24468 | AID 686940 | inhibition, % at 8.6 µM;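 active means inhibition above a per-plate cutoff, mean inhibition of test wells between control levels plus 3 SD, cut at about 38% in these data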;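 further: cells cotransfected with COUP-TFII expression vector driving the NGFI-A reporter; 0% = median of COUP-TF2 test wells and 100% = reporter-only cells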
# Target sequence (P24468 whole entry, looked up): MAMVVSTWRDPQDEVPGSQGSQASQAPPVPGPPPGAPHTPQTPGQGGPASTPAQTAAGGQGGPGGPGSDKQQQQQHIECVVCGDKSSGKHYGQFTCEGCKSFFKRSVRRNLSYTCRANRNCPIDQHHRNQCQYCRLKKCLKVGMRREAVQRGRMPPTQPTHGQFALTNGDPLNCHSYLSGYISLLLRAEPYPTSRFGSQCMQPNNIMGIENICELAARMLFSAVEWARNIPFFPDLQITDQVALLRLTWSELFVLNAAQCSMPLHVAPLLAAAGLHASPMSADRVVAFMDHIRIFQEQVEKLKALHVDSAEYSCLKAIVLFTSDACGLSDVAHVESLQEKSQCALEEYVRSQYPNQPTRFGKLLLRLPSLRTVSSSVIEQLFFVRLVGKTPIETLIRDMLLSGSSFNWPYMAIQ
# Numbers without * were called inactive; nt = no result given. Shown are actives, neighbours in structure and some others; about 3.4% of the full set was active somewhere.
SMILES,Gli-Sufu block,GalR3 antag,SMARCA2 act,FXN GAA850 act,Cardio protect,COUP-TFII inh
O=c1c2c(n3nnnc3n1-c1ccccc1)-c1ccccc1CC21CCCC1,4,14*,-1,0,-14,-5
CC1CCN(C(=O)CCS(=O)(=O)c2cc3c(cc2Cl)NC(=O)CO3)CC1,-1,nt,-2,2,-2,-5
Cc1sc2ncnc(N3CCC(C(=O)Nc4cc(C(F)(F)F)ccc4OCC(F)(F)F)CC3)c2c1C,24,-5,-5,-6,-13,30
COc1ccc(Nc2nc(NCc3ccco3)nc(N/N=C/c3ccc(O)cc3)n2)cc1,-4,-2,-1,-5,51*,1
CCCCNC(=O)C[C@H]1C[C@@]2(C(=O)OC)C(=C[C@H](C3CCCC3)O[C@@H]2C)N(Cc2ccco2)C1=O,nt,nt,7.8*,nt,nt,-11
Cc1cc(C(=O)OCC(=O)N(C)C2CCS(=O)(=O)C2)c(C)n1-c1ccccc1 (stereo not drawn),1,2,-1,0,-1,0
COc1cccc(-c2cnc3c(NC=O)cc(-c4ccccc4)cn23)c1,nt,-6,4,-2,6,-8
O=[N+]([O-])c1ccc(O)c(/C=N/Nc2ccc(Cl)nn2)c1,86*,0,-4,-12,34,6
COc1ccccc1CN[C@@H]1CC[C@@]23CCCN2C(=O)CCC[C@H]3C1,nt,nt,nt,nt,nt,-1
Nc1[nH]c2cc(Cl)ccc2c1C(=O)N1CCOCC1,nt,nt,-4,nt,nt,-13
COc1ccccc1N1CCN(Cc2ccc(O)c3ncccc23)CC1,76*,-6,-3,4,37,20
Cc1occc1C(=O)NNC(=O)c1ccc(F)cc1,-11,1,-2,0,-9,-10
COc1ccc2[nH]c(=O)c(CN(CC3CCCO3)S(=O)(=O)c3ccccc3F)cc2c1 (stereo not drawn),29,-8,0,1,53*,8
COc1cc(/C=C(\C#N)C(=O)Nc2ccccc2F)ccc1OCCN1CCOCC1,-2,-4,1,4,67*,-4
Cn1c(-c2ccc(F)cc2)cc2onc(-c3c(F)cccc3Cl)c2c1=O,-154,-1,10*,nt,nt,-32
Cc1ccc(C)c(N2CCN(C(=O)CCS(=O)(=O)c3ccc4c(c3)CCN4C(=O)C3CC3)CC2)c1,-6,-10,7.9*,0,-4,-3
COc1ccc2c(c1OC)C(=O)N1c3ccccc3C(=O)N(c3ccccc3)C21 (stereo not drawn),2,-2,2,-7,54*,2
CCC(C)N1C(=O)S/C(=C/c2ccc3c(c2)n(C)c(=O)n3C)C1=O (stereo not drawn),17,-1,1,4,57*,-21
O=C(N/N=C/c1ccccc1O)C1CC(=O)N(c2ccc(Cl)cc2)C1 (stereo not drawn),20,-5,-3,-3,55*,-3
COc1ccc(/C=N/NC(=O)c2ccc(CSc3nc(C)cc(C)n3)cc2)cc1O,2,0,0,4,3,-9
CCN1C(=O)[C@H]2[C@@H](c3ccc(C)cc3)N3C(=O)N(c4ccc(OC)cc4)C(=O)[C@@]3(CC)[C@H]2C1=O,-6,0,3,2,-2,-21
O=C(CCc1nc2ccccc2c(=O)[nH]1)Nc1ccc(Cl)c(Cl)c1,-2,-9,-1,2,60*,-4
COC(=O)C[C@H](NC(=O)Cn1cc(C)c(=O)[nH]c1=O)C(=O)OC,15,0,-4,-1,10,-9
CN(C(=O)c1sc2nc(N3CCOCC3)c3c(c2c1N)CCCC3)c1ccccc1,12,2,1,-3,61*,13
CN(CC1CCCO1)S(=O)(=O)c1ccc(C(=O)Nc2nc(-c3ccccn3)cs2)cc1 (stereo not drawn),34,nt,nt,-3,90*,nt
SMILES,Gli-Sufu block,GalR3 antag,SMARCA2 act,FXN GAA850 act,Cardio protect,COUP-TFII inh
O=C(NCc1cccc2ccccc12)C1CCCN(c2nc3ccccc3o2)C1 (stereo not drawn),nt,nt,0,nt,nt,6
COc1ccc(C(=O)NCC2CCN(C(=O)C(=O)c3cccs3)CC2)cc1,nt,-4,-7,nt,nt,13
O=C(Nc1cc([N+](=O)[O-])ccc1O)c1ccc2c(c1)C(=O)N(Cc1ccco1)C2=O,-33,1,1,-1,5,-2
CN(C)Cc1c(C(=O)N/N=C/c2ccccc2OCc2c(F)cccc2Cl)nnn1-c1nonc1N,-3,-7,-2,-2,8,-44
Cc1ccc(C)c2[nH]c(=O)c(CN(Cc3ccc4c(c3)OCO4)Cc3nnnn3Cc3ccco3)cc12,13,3,0,-2,60*,6
O=C(CNc1cccc(F)c1)Nc1cccc(S(=O)(=O)N2CCCCC2)c1,-5,0,-2,0,3,-16
Cc1ccc(Nc2nc(N)nc(CCl)n2)c(C)c1,68*,-8,-12,-11,7,-13
CCCCCCCCCCCCCCCC[N+](C)(C)CC,75*,nt,-11,-3,-41,12
CCOC(=O)c1c(NC(=O)COC)sc2c1CCCC2,7,-2,-1,-1,-1,-2
Cc1ccc[n+](CC(=O)Nc2cc(C(F)(F)F)ccc2Cl)c1,4,-4,1,0,1,7
COC(=O)c1c(NC(C)=O)sc2c1CCCC2,-2,-4,2,2,-8,-2
O=C(Nc1nc2ccccc2[nH]1)c1ccccc1OC(F)F,-99,-7,4,-2,-16,-8
O=C(CSC1=NCCS1)Nc1nc2c(s1)CCCC2,-38,-4,7.9*,2,4,-24
CCOc1ccc(C(=O)COC(=O)Cn2[nH]c(=O)c3ccccc3c2=O)cc1,nt,-7,-1,0,78*,-11
CCOC(=O)[C@]12CCCC=C1N(CCCOC)C(=O)[C@@H]2CC(=O)NCc1cccs1,nt,nt,0,nt,nt,0
CCOC(=O)[C@@H]1[C@H]2COc3cc(OC)ccc3[C@H]2N2C(=O)N(c3ccc(C(F)(F)F)cc3)C(=O)[C@]12C,1,-7,-2,-6,-11,-3
CC(C)(C)c1cc(C(=O)N/N=C/c2ccccc2O)n(-c2ccccc2)n1,45,6,-2,0,51*,-16
C=C(C)Cn1c(SCC(=O)NN=Cc2c(O)ccc3ccccc23)nnc1-c1ccc(Br)cc1,nt,nt,-6,nt,nt,9
O=C(c1cc(-c2ccccc2Cl)on1)N1CCN(C(=O)c2ccco2)CC1,-3,-6,-4,4,2,-6
Cc1cccc(C)c1OCC(=O)Nc1cccc(C(=O)O)c1,-79,-5,7.9*,6,2,-40
CN(C(=O)CCc1nc2ccccc2c(=O)[nH]1)C1CCS(=O)(=O)C1 (stereo not drawn),-4,-5,1,2,76*,-8
Oc1c(C(c2ccccc2Cl)N2CCCC2)ccc2cccnc12 (stereo not drawn),74*,-7,-1,-4,10,-1

# Screens (PubChem)
